Compound activity (PubChem BioAssay)
This is a sample that favours compounds with a hit; in the whole collection about 7.6% have one here.
hERG WT inh: qHTS for Inhibitors of KCHN2 3.1: Wildtype qHTS; U2OS, BacMam KCNH2, thallium flux FluxOr; stronger effect = lower value; activity change, % at 1.84 µM; hit rate 0.37% among 340,000; AID 720551, 2013;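 active means maximum activity change below -70%; inconclusive means maximum activity change between -70% and -50%; inactive means maximum activity change above -50%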
Target sequence (Q12809 whole entry, looked up): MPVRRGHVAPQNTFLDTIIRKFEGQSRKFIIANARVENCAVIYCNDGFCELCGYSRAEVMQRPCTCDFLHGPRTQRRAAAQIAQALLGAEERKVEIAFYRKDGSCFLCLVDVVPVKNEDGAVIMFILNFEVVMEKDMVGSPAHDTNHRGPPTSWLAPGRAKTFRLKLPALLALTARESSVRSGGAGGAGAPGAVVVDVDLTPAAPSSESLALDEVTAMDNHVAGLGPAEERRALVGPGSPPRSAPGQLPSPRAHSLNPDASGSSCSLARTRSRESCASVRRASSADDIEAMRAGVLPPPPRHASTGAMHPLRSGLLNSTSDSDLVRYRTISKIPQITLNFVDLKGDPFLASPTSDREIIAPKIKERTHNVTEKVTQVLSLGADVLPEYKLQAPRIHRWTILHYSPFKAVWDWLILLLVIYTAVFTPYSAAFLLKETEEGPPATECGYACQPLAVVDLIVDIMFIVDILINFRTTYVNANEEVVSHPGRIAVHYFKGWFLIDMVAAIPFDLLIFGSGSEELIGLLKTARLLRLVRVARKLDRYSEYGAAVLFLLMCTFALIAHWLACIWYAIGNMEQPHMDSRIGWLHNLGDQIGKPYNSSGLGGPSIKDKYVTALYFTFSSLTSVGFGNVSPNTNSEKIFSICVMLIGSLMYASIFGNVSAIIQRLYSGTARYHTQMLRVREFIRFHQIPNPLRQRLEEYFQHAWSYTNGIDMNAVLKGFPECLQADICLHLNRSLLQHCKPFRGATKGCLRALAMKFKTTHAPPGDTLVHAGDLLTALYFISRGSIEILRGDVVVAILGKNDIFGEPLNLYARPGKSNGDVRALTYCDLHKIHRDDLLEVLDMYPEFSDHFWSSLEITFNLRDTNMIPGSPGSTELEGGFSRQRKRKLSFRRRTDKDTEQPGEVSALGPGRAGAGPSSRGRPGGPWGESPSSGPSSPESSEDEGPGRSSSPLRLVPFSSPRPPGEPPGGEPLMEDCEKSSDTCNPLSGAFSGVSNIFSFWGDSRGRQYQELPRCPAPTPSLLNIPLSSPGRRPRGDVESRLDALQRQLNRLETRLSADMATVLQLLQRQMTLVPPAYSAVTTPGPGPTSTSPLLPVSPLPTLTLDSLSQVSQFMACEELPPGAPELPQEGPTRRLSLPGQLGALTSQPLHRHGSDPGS
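U2OS cells transduced with wild-type KCNH2 virus are loaded with FluxOr dye for 45 min, and thallium flux is measured in kinetic reads before and after stimulation buffer. Rate constants are normalized to DMSO controls.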
MCF10A rereplic: A quantitative high throughput screen for small molecules that induce DNA re-replication in MCF 10a normal breast cells; MCF 10A DNA re-replication, Hoechst nuclear intensity, 48 h; Potency, µM (top dose mostly 46.1 µM), hits mostly activators; hit rate 2.9% among 350,000; further: nearly all actives have a fitted effect of over 50% in size
KB-3-1 tox: qHTS assay for MDR1-selective chemotherapeutics: Primary screen using the parental adenocarcinoma cell KB-3-1 | KB-3-1 viability, CellTiter-Glo ATP luminescence, 72 h | Potency, µM (titrated, usually from 46.1 µM), most hits filed as cytotoxic | hit rate 1.4% among 400,000; further: nearly all actives have a fitted effect of over 60% in size
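Cytotoxicity in the drug-sensitive parental line KB-3-1 was scored as loss of CellTiter-Glo luminescence following 72 h incubation with compound. Values come from curve fitting of normalized concentration-response data.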
SW480 rereplic: A quantitative high throughput screen for small molecules that induce DNA re-replication in SW480 colon adenocarcinoma cells. SW480 DNA re-replication, Hoechst DNA content imaging, 48 h. Potency, µM (top dose mostly 46.1 µM), usual class: activators. hit rate 1.8% among 340,000; further: nearly all actives have a fitted effect of over 55% in size
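Quantitative HTS format with DMSO vehicle controls; 48 hr drug incubation at 37 C, then 40 min Hoechst staining and scanning imager measurement at 405 nm excitation.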
KB-V1 MDR tox: qHTS assay for MDR1-selective chemotherapeutics: Primary screen using the drug-selected MDR subline cells KB-V1; KB-V1 MDR cells viability, CellTiter-Glo, 72 h; Potency, µM (highest dose often 46.1 µM), hits mostly cytotoxic; hit rate 3.4% among 400,000; AID 1347076, 2019; further: nearly all actives have a fitted effect of over 60% in size
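KB-V1 cells (P-gp-expressing MDR subline of KB-3-1) in phenol-red-free DMEM with 10% FBS were exposed to library compounds over a concentration series for 72 h at 37 degrees C. Viability read by CellTiter-Glo luminescence; concentration-effect curves fitted after normalization.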
KCNH2 3.1 block: qHTS for Inhibitors of KCHN2 3.1: Mutant qHTS. AID 720553, 2013. U2OS KCNH2 3.1, thallium flux FluxOr; stronger effect = lower value. activity change, % (tested at about 1.8 µM). hit rate 0.95% among 340,000;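 active means maximum activity change below -70%; inconclusive means maximum activity change from -70% to -50%; inactive means maximum activity change above -50%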;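 further: thallium influx rate constant from kinetic fluorescence after stimulation buffer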
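Steps: virus added to U2OS suspension (4 h, RT, dark); medium with 10% FBS added, cells plated, 37 C overnight; FluxOr/Red40 loading buffer 45 min RT; stimulation buffer, 2 min kinetic read; rate constant normalized.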
Hits are given with their value; - = inactive; ? = inconclusive; . = no result given; [ ] = remark or other dose. Unless noted, the call rests on the fitted dose curve; in most records, active means well fitted curve in the direction sought with a large enough effect; inconclusive means small, poorly fitted or top-dose-only effect, or another doubt; inactive means no such curve, though single readings can be large; an effect the other way counts as inactive or inconclusive.

SMILES	hERG WT inh	MCF10A rereplic	KB-3-1 tox	SW480 rereplic	KB-V1 MDR tox	KCNH2 3.1 block
Cc1cc(C)n2c(Nc3ccccc3C)c(-c3cccs3)nc2n1	.	.	-	.	-	.
COc1ccc(NS(=O)(=O)c2cc(NC(=O)c3cc(F)c(F)cc3Cl)ccc2N2CCOCC2)cc1	-	-	-	?	-	?
COC(=O)CSc1nnc(CNc2ccc(Cl)cc2)n1-c1ccccc1	-	-	-	-	-	-
Cc1ccc(C(=O)Nc2ccccc2-c2ccccc2)cc1S(=O)(=O)Nc1cccc(C)c1C	-	-	-	-	-	-
COc1cccc(NC(=O)N2CCN(c3nc(-c4cccc(OC)c4)cs3)CC2)c1	-	-	?	?	16.4µM	-
COc1ccccc1CN(C)C(=O)CSCC(=O)Nc1ccccc1F	-	-	-	-	-	-
Cc1ccc2nc(NCCO)nc(-c3ccccc3)c2c1	-	?	-	?	11.6µM	-
O=S(=O)(Nc1ncccn1)c1cc(Cl)ccc1Cl	-	-	-	?	-	-
COc1cc(NC(C(=O)Nc2cccc(C(C)=O)c2)c2ccccc2)cc(OC)c1OC (stereo not drawn)	-	-	?	-	4.6µM	-
O=C1c2c(-c3ccc(Br)cc3)noc2CCN1Cc1cn(Cc2cccnc2)nn1	.	.	?	.	23.1µM	.
COc1ccc(-c2c([C@H]3[C@H]4C=CC[C@@H](C)[C@@H]4C(=O)N3Cc3ccccc3)ccc3ccccc23)cc1OC	-	-	?	-[9.22 µM]	-	-
O=C1CC(/C=C/c2ccco2)=Nc2ccccc2N1	-	-	-	-	-	-
COc1ccc(-c2cc(C3CCN(C(=O)OC(C)(C)C)CC3)[nH]n2)cc1	-	-	?	-	13µM	-
CCOc1cc(C2C3=C(CCCC3=O)Nc3ccc4ncccc4c32)ccc1O (stereo not drawn)	-	?	13µM	18µM	-	-
O=C(NCc1ccccc1)C(=O)NCC(c1cccs1)S(=O)(=O)c1ccccc1 (stereo not drawn)	.	.	-	.	-	.
CCOC(=O)Cn1c2ccc(OC)cc2c2nc3ccccc3nc21	-	-	-	-	-	-
CC(C)COc1nc2ccccc2nc1C(C#N)C(=O)NC1CCCCC1 (stereo not drawn)	-	5.8µM	-	-	-	-
CC1CCCCN1C(=O)Cn1ncc2c3ccccc3n(Cc3ccccc3F)c2c1=O (stereo not drawn)	.	.	-	.	?	.
O=C(COC(=O)CC(c1ccccc1)c1ccccc1)NCc1ccc(Cl)cc1	-	?	-	?	23µM	-
CCOc1ccc(NC(=O)CN(C)CC(=O)Nc2cc(Cl)ccc2C#N)cc1OCC	-	-	-	-	-	-
CCCn1c(N)c(C(=O)CSc2ncc(C(F)(F)F)cc2Cl)c(=O)[nH]c1=O	-	16µM	-	-	?	-
COc1ccc(NC(=O)CCOc2ccc(C)cc2)c(OC)c1	-	-	-	-	-	-
Cc1nc(Sc2nnnn2C2CC2)c2c(-c3ccccc3)csc2n1	.	.	?	.	-	.
CCOC(=O)CSC1=C(C#N)C(c2ccccc2OCC)C(C#N)C(=O)N1 (stereo not drawn)	-	?	-	18µM	-	-
COc1cc(S(=O)(=O)N(Cc2cccs2)CC2CCCO2)ccc1-n1cnnn1 (stereo not drawn)	-	-	-	-	?	-
SMILES	hERG WT inh	MCF10A rereplic	KB-3-1 tox	SW480 rereplic	KB-V1 MDR tox	KCNH2 3.1 block
Cc1nc2ncnn2c(N2CCN(c3cccc(C(F)(F)F)c3)CC2)c1C	-	-	20.6µM	-	2.59µM	-
Cc1cc(C)c(S(=O)(=O)N2CCCCC2CCNC(=O)C(=O)NCc2cccnc2)c(C)c1 (stereo not drawn)	-	-	-	-	8.2µM	-
Cc1cc(C)nc(SCc2ccc(C(=O)N/N=C/c3ccco3)cc2)n1	-	-	-	-	-	-
Cn1sccc1=O	-	-	-	1.64µM	-	-
CC(C)(C)c1ccc(SC2=C[C@@]3(O)CC[C@@H](O)[C@@](Sc4ccc(C(C)(C)C)cc4)(C2=O)[C@H]3O)cc1	.	.	?	.	13µM	.
CCn1c(CSc2nc3ccccc3s2)nnc1SCC(=O)c1ccc(O)cc1O	-	-	-	-	-	-
COc1ccc(CCNc2nc(-c3cccnc3)nc3ccccc23)cc1OC	-	?	-	?	8.2µM	-
O=C(Nc1nc(COc2ccccc2)cs1)C12CC3CC(CC(C3)C1)C2	-	8.2µM	-	-	-	?
Cc1cc(C)c(CN2CCCC(CNC(=O)c3ccc(F)cc3)C2)c(-n2cccn2)c1 (stereo not drawn)	-85	-	-	-	-	-111
CN(CC(=O)Nc1cccc(F)c1)C(=O)/C=C/c1ccc(S(=O)(=O)N2CCCCCC2)cc1	-	-	-	-	18.4µM	-
CCCNCC1C(Oc2ccc(Cl)cc2)C(=O)N1c1ccccc1C (stereo not drawn)	-	-	-	-	-	-
Cc1ccc(C)c2nc3sc(C(=O)N4CCOCC4)c(N)c3cc12	-	?	?	?	?	-
COc1ccc(OC)c(S(=O)(=O)N2CCN(c3ccccn3)CC2)c1	-	?	-	?	-	-
COc1ccc(NC(=O)N2c3ccc(OC)cc3C(C)=CC2(C)C)cc1	.	21µM	-	-	?	-
O=C(CSc1ncccn1)Nc1ccc(S(=O)(=O)N2CCCCC2)cc1	-	-	-	-[9.22 µM]	-	-
CC(SCc1ccccc1)C(=O)Nc1ccc2c(c1)OCO2 (stereo not drawn)	-	-	-	-	18µM	-
Cc1ccccc1-n1nc2c(c1NC(=O)c1c(-c3ccccc3Cl)noc1C)CS(=O)(=O)C2	-	-	-	-	8.2µM	-
CC(=O)C1(O)Cc2c(O)c3c(c(O)c2C(OC2CC(N)C(O)C(C)O2)C1)C(=O)c1c(O)cccc1C3=O (stereo not drawn)	.	-	0.58µM	?	?	.
Clc1ccc2nc(-c3ccc(Br)s3)cn2c1	-	-	-	-	18µM	-
COc1ccc([C@@H]2CC(=O)[C@@H]3CN(S(=O)(=O)c4ccc(Cl)cc4)[C@H](c4ccc(C)cc4)C[C@@H]3N2S(=O)(=O)c2ccccc2)cc1	.	.	-	.	-	.
CC(=O)Nc1ccc(S(=O)(=O)NCC2CCC(C(=O)NCCc3ccc(C)cc3)CC2)cc1 (stereo not drawn)	.	.	-	.	-	.
Nc1c2c(nc3sc4c(c13)CCCC4)-c1ccccc1CC2	-	?	?	-	?	-
COc1ccc(CC(=O)N/N=C(\C)CC(=O)NCc2ccco2)cc1OC	-	-	-	-	?	-
